Screens (PubChem)
CRE Fsk mod = Cell signaling CRE-BLA (Fsk stim); Potency, µM (titrated, usually from 38.2 µM), usual class: activators; hit rate 2.5% among 71,000; CHO CRE-bla reporter (cAMP response element driving beta-lactamase), forskolin EC10, beta-lactamase ratio; active = well fitted activation curve with a large enough effect in the signal ratio, with a control signal flat, not every such curve was filed as active; inconclusive = small, poorly fitted or top-dose-only effect, or effect the other way, or a change in a side signal; the % refers to the signal ratio
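Reporter-gene assay: CHO cells with beta-lactamase behind cAMP responsive elements, co-treated with compound and EC10 NKH 477 for 3 hours at 37 degrees Celsius. Activity came from the 460/530 nm CCF4 emission ratio.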
HEK293 cAMP ctrl = qHTS Assay for Agonists of the Thyroid Stimulating Hormone Receptor: Activators of Intracellular cAMP Concentrations in Parental HEK 293 | hit rate 2.5% among 73,000 | parental HEK293 CNG cAMP sensor, membrane potential fluorescence | Potency, µM (titrated, usually from 57.1 µM), most hits filed as activators; active = well fitted activation curve with a large enough effect; inconclusive = small, poorly fitted or top-dose-only effect; inactive = no such curve, though single readings can be large or run the other way; also: nearly all actives have a fitted effect of over 55% in size
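Counterscreen for endogenous-receptor signalling: CNG-channel HEK 293 cells report cAMP rise by membrane depolarization. After 60 min dye equilibration with 100 uM RO 20-1724, compounds incubated 30 min before bottom-read fluorescence at 590 nm.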
Hsp90 Hop PPI = qHTS Assay for Disrupters of an Hsp90 Co-Chaperone Interaction | Hsp90 C-terminal peptide / TPR2A (Hop) interaction, human | AlphaScreen TPR2A-His6 binding biotin-Hsp90 C-terminal peptide | Potency, µM (titrated, usually from 57 µM) | hit rate 0.44% among 71,000 | AID 595, 2007; active = well fitted curve in either direction with a large enough effect; inconclusive = small, poorly fitted or top-dose-only effect, or another doubt
IkB signaling = IkB Signaling; ABC-DLBCL IkBa-CBG/CBR dual luciferase ratio, 4 h; response scale: scaled: untreated 0%, proteasome inhibitor 100%; Potency, µM (highest dose often 57.1 µM); hit rate 0.04% among 110,000; AID 445, 2006; active = well fitted curve in the direction sought with a large enough effect in the signal ratio, not every such curve was filed as active; inconclusive = small, poorly fitted or top-dose-only effect, or a change in a side signal; the % refers to the signal ratio;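 also: the direction sought is a rising ratio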
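Luminescence ratio of IκBα-fused green versus native red beetle luciferase in OCI-Ly3 cells, 4 h post-doxycycline with compound; red signal alone, scaled from basal (0%) to zero light (-100%), flagged nonspecific or cytotoxic effects.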
TSHR ag = qHTS Assay for Agonists of the Thyroid Stimulating Hormone Receptor | AID 926, 2007 | hit rate 0.48% among 73,000 | Thyrotropin receptor (Homo sapiens), P16473 | Potency, µM (top dose mostly 57.1 µM), actives largely listed as activators | HEK293-CNG-TSHR cells (CNG channel as cAMP sensor), membrane potential dye, cAMP; active = well fitted activation curve with a large enough effect in the main read-out, with a control signal flat, not every such curve was filed as active; inconclusive = small, poorly fitted or top-dose-only effect, or a change in a side signal; inactive = no such curve, though single readings can be large or run the other way; reference of the percent scale not stated here;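 also: the control signal comes from parental cells without the receptor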
Target sequence (P16473 whole entry, looked up): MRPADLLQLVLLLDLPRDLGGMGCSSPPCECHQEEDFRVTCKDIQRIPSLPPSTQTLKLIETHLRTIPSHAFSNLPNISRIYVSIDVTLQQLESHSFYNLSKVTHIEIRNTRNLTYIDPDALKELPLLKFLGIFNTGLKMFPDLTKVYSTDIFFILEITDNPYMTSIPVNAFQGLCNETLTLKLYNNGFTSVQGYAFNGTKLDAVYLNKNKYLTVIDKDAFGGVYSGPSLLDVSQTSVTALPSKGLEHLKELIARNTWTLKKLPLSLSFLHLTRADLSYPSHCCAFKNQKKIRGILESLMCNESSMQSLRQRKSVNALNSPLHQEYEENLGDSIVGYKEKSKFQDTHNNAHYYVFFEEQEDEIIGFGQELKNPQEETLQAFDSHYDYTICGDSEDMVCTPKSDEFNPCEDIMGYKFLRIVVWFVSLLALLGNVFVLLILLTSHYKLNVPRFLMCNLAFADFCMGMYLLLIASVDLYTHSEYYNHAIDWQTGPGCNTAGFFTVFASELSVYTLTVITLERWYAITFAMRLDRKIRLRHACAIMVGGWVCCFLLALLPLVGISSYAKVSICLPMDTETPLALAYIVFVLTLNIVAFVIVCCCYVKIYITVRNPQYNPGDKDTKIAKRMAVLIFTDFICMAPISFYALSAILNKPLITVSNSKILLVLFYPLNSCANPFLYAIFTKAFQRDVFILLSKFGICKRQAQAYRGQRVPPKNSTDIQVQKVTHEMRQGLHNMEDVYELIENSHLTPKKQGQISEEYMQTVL
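cAMP rise detected as CNG-channel membrane depolarization by fluorescent dye (emission 590 nm), 30 min after compound, following 60 min dye loading containing 100 uM RO 20-1724 at room temperature. Cells: TSHR/CNG HEK 293, with parental CNG HEK 293 as control.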
Numbers stand for hits; n = inactive; u = inconclusive; x = no result given; [ ] = dose if it differs, or a comment. Shown are actives, neighbours in structure and some others; about 3.5% of the full set was active somewhere.

SMILES | CRE Fsk mod | HEK293 cAMP ctrl | Hsp90 Hop PPI | IkB signaling | TSHR ag
NC(=O)Cn1c(=O)n(CCCCCC(=O)NCc2ccc(F)cc2)c(=O)c2sccc21 | x | x | x | n | x
O=C(O)CN(CCN(CC(=O)O)CC(=O)O)CC(=O)O.[Mn] | n[7.6 µM] | n[11.4 µM] | u | n[11.4 µM] | n[11.4 µM]
COc1ccc(N2CCN(C(=O)CCn3c(=O)c4cccn4c4cccnc43)CC2)cc1 | x | x | x | n | x
COc1cccc([C@@H]2Oc3ccc(OC)cc3/C(=N/O[C@@H](C)CN3CCCc4nc(C)c(C)cc43)[C@@H]2O)c1 | x | 3.98µM | x | x | u
COCCOC(=O)c1c(C)oc2ccc(OCc3cc(C(=O)OC)oc3C)cc12 | u | 25µM | u | u | u
Fc1ccc(-c2nnc3sc(C4COc5ccccc5O4)nn23)cc1 (stereo not drawn) | n | 25.1µM | n | n | u
Cc1cc(C)n2nc(SCC(=O)c3cc(C)n(-c4cc(C)on4)c3C)nc2n1 | u | u | n | n | u
Cc1ccc(NC(=O)c2cccc(N3CCCS3(=O)=O)c2)cc1C | x | x | x | n | x
O=C(NCC(=O)N(Cc1ccc(F)cc1)C(C(=O)NC1CCCC1)c1ccco1)c1ccco1 (stereo not drawn) | n | 16µM | n | n | u
CCN(c1ccccc1)S(=O)(=O)c1ccc(NC(=O)c2cc(=O)c3cc(C)c(C)cc3o2)cc1 | x | x | x | n | x
Cc1c(C(=O)NCc2ccccc2)sc2nc3n(c(=O)c12)CCCCC3 | x | x | x | n | x
COc1cc(-c2noc(-c3cccs3)n2)cc(OC)c1OC | 10µM | n | n | n | n
CCNc1nc(NC(C)C)nc(N(C#N)CCOc2ccc(Cl)cc2Cl)n1 | u | 32µM | n | u | u
CCn1c(COc2cccc(OC)c2)nnc1SCC(=O)Nc1ccccc1C(=O)OC | n | 16µM | n | n | u
O=C(O)c1nnsc1COCc1ccccc1 | n[7.6 µM] | n[11.4 µM] | n[11 µM] | n[11.4 µM] | n[11.4 µM]
O=C(Nc1nncs1)c1ccccc1Br | n | u | n | n | u
CN(C(=O)c1cc2nc(-c3ccco3)cc(C(F)(F)F)n2n1)c1ccc(OC(F)(F)Cl)cc1 | x | x | x | n | x
COc1cccc(C(=O)Nc2cccc(-c3nc4ncccc4o3)c2C)c1 | n | 16µM | n | u | u
CN1CCN(c2ncc3nc(-c4cccs4)c(=O)n(Cc4ccc(F)cc4)c3n2)CC1 | u | u | n | n[11.4 µM] | u
O=c1c(-c2ccccc2)nc2cnc(N3CCOCC3)nc2n1CCc1ccccc1 | u | n | 5µM | n[11.4 µM] | n
O=C(OCc1nnc(-c2ccccc2)o1)c1ccc2c(c1)OCCO2 | n | 12.6µM | n | u | u
CSc1nnc2c3cc(F)ccc3n(Cc3ccccc3)c2n1 | u | n | n | n | n
COCCOC(=O)C1=C(C)NC(=O)NC1c1cn(-c2ccccc2)nc1-c1cccs1 (stereo not drawn) | u | n | n | n | n
O=c1c(-c2ccc(Cl)cc2)nc2cnc(N3CCOCC3)nc2n1CCc1ccccc1 | u | u | n | n[11.4 µM] | u
COCCn1c(=O)c(CCc2ccccc2)nc2cnc(N(C)C)nc21 | 6.3µM | u | n | n[11.4 µM] | u
SMILES | CRE Fsk mod | HEK293 cAMP ctrl | Hsp90 Hop PPI | IkB signaling | TSHR ag
CC(=O)c1cc(-c2ccccc2)n(CC(=O)NCc2cccs2)c1C | n | 15.8µM | n | n | u
c1cnc2c(c1)ccc1cccnc12 | n[7.6 µM] | n[11.4 µM] | 0.631µM | n[11.4 µM] | u
COc1ccccc1CNc1ncncc1-c1ccc(N(C)C)cc1 | u | n | u | n[11.4 µM] | 6.3µM
O=C(CSc1nnc(-c2ccc(O)cc2)n1Cc1ccco1)c1cccs1 | n | n | n | n | 10µM
CCOC(=O)CSc1cccc2cccnc12 | u | n | 15.8µM | u | n
O=C(Nc1nccs1)c1c(O)c2cccc3c2n(c1=O)CCC3 | n | 1.26µM | n | n | u
CO[C@@H]1/C=C\CC(=O)N[C@@H](C)C(=O)OC[C@@H](OC)[C@H](C)/C=C\CC(=O)OC[C@H]1C | x | n[11.4 µM] | x | x | n[11.4 µM]
CC(=O)N[C@H]1[C@@H](O[C@@H](C)C(=O)O)[C@H](O)[C@H](CO)O[C@@H]1O | n | n | n | n | n
CC1CCN(c2nc(-c3ccncc3)nc3ccccc23)CC1 | 7.9µM | u | n | u | u
Cc1ccc(Cl)cc1N1CCN(C(=O)c2cnc(N3CCOCC3)c3ccccc23)CC1 | x | x | x | n | x
CCOC(=O)c1c(N)n(-c2cccc(OC)c2)c2nc3ccccc3nc12 | x | x | x | n | x
Cc1ccccc1-n1c(SCc2cc(=O)n3ccccc3n2)nc2[nH]ncc2c1=O | 2µM | n | n | n | n
CC(=O)Oc1cc(OC(C)=O)c2c(=O)cc(-c3ccc(OC(C)=O)c(OC(C)=O)c3)oc2c1 | u | n | n | n[11.4 µM] | n
COC(=O)[C@@]1(C)C=C[C@@H](Cc2ccccc2)N1C(=O)c1ccccc1 | n | 20µM | n | x | u
CCn1c(C(=O)N2CCC(C(=O)NCCCSC3CCCCC3)CC2)cc2sccc21 | u | 16µM | n | u | u
COc1ccc(Nc2nc(Nc3ccc(OC)cc3OC)nc(N3CCOCC3)n2)c(OC)c1 | x | x | x | n | x
Cc1nc2cnc(Oc3ccccc3)nc2n(Cc2cccs2)c1=O | 13µM | 16µM | n | n[11.4 µM] | u
Cc1nc(SCc2c(F)cccc2Cl)c2c(=O)n(C)c(=O)n(C)c2n1 | 2µM | u | n | n | u
Cc1c(C(=O)OCCOc2ccccc2)[nH]c2c1C(=O)CC(c1ccccc1)C2 (stereo not drawn) | x | x | x | n | x
CCc1cc(Br)ccc1N1C(=O)C2CC=CCC2C1=O (stereo not drawn) | u | n[11.4 µM] | n[11 µM] | n | 2.51µM
Cc1ccc(-c2nnc3c4ccccc4c(C)nn23)cc1S(=O)(=O)N1CCN(C)CC1 | u | u | n | n | u
O=C(Nc1cccc(F)c1)N1CCCC2(CCN(C(=O)c3cc(C(F)(F)F)cc(C(F)(F)F)c3)CC2)C1 | u | n | n | n[11.4 µM] | n
CCOC(=O)N1CCN(S(=O)(=O)c2ccc(C)cc2)C1c1ccccc1 (stereo not drawn) | n | 12.6µM | n | n | u
O=C(CN1CCC(n2nnc3cc(F)ccc32)CC1)Nc1ccccc1N1CCOCC1 | u | n | n | n | n
CN(C)c1ncc2nc(-c3ccc(Cl)cc3)c(=O)n(Cc3cccs3)c2n1 | u | n | u | n[11.4 µM] | n
Cc1cc(C)cc(NC(=O)Cn2cc(C(=O)c3ccccc3)c(=O)c3ccc(C)nc32)c1 | x | x | x | n | x
